From publication PMC7862700, “An all-to-all approach to the identification of sequence-specific readers for epigenetic DNA modifications on cytosine”

Columns and labels:
Test in all cases: DAPPL (digital affinity profiling via proximity ligation, sequencing); 10 mM Tris-HCl pH 7.5, 50 mM NaCl, 1 mM DTT, 4% glycerol, room temperature, 30 min; GST-TFs on glutathione beads, 16-mer random dsDNA library, 0.1% formaldehyde crosslink after washing; high values mean tight binding
Details in all cases: protein: recombinant; tags: N-terminal GST; dsDNA, one strand shown
FLI1 = biological target: T1, FLI1 (Homo sapiens, UniProt Q01543 1-452)
T1 sequence: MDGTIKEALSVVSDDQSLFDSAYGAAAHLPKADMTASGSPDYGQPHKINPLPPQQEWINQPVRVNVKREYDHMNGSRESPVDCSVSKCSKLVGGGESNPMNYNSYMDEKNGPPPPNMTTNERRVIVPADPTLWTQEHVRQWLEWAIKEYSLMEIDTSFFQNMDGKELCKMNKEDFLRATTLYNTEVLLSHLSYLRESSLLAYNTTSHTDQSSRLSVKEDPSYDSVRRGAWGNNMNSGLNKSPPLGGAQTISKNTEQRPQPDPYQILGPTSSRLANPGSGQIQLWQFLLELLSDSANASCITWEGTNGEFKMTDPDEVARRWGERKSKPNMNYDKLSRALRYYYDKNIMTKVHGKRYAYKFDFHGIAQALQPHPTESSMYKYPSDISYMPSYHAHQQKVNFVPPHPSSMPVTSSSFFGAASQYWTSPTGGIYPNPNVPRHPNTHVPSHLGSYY
How it was run: (§1)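 Each value of binding signal is a hexamer's read frequency for a factor divided by the same hexamer's frequency in the tag-only sample. Barcoded, bead-captured GST fusions of human transcription factors made in yeast were pooled with that sample and incubated with 200 nmole of a random double-stranded 16-mer DNA library in Tris/NaCl/DTT/glycerol buffer at room temperature for 30 min. Washing, 0.1% formaldehyde crosslinking, proximity ligation, PCR and Illumina NextSeq500 sequencing followed.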

ELK1 = biological target: T2, ELK1 (Homo sapiens, UniProt P19419 1-428)
T2 sequence: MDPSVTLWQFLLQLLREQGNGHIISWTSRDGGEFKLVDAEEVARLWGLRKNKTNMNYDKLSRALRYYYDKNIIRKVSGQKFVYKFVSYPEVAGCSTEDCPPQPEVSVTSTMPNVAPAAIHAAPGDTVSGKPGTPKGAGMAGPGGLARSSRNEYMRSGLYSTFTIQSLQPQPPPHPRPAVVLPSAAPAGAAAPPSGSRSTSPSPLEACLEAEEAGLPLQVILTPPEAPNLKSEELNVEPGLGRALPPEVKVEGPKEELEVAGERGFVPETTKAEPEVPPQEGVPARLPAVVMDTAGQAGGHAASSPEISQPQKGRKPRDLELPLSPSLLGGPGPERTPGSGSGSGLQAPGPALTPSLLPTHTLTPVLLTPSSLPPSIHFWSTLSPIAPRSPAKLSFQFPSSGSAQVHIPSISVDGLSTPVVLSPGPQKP
How it was run: as §1

GABPA = biological target: T3, GABPA (Homo sapiens, UniProt Q06546 1-454)
T3 sequence: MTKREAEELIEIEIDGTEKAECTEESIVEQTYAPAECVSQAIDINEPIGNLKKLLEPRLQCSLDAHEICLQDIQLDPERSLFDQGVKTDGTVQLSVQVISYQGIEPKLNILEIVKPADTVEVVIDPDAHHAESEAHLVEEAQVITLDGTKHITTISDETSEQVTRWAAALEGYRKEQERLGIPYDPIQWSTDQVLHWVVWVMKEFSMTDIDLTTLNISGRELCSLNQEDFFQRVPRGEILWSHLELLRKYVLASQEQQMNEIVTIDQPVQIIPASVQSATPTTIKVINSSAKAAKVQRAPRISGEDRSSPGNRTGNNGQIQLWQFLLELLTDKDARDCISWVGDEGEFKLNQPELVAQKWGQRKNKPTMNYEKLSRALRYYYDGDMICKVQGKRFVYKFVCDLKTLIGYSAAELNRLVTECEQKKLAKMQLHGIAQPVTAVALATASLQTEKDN
How it was run: as §1

ELF1 = ELF1 (Homo sapiens, UniProt P32519 1-619)
How it was run: as §1

EHF = biological target: T4, EHF (Homo sapiens, UniProt Q9NZC4 1-300)
T4 sequence: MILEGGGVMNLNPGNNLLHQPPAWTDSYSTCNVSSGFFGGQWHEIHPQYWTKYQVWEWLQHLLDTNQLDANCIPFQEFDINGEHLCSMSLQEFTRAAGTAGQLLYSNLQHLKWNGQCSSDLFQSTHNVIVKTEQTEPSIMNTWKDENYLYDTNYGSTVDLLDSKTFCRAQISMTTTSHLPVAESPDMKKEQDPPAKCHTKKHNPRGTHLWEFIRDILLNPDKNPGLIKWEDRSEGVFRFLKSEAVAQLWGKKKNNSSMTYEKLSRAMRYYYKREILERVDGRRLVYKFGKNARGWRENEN
How it was run: as §1

SPI1 = SPI1 (Homo sapiens, UniProt P17947 1-270)
How it was run: as §1

SPIB = SPIB (Homo sapiens, UniProt Q01892 1-262)
How it was run: as §1

ELK3 = biological target: T5, ELK3 (Homo sapiens, UniProt P41970 1-407)
T5 sequence: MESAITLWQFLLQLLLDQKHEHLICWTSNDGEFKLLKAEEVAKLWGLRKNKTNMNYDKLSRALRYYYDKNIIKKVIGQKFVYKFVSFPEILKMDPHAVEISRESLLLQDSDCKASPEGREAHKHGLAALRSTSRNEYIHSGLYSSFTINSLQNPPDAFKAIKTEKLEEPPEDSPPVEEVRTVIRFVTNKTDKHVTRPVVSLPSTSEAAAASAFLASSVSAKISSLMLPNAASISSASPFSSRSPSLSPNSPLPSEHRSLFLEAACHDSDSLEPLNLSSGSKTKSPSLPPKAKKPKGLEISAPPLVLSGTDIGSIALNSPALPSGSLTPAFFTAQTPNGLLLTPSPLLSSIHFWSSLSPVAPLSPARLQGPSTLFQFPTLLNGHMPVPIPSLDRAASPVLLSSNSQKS
How it was run: as §1

ERG = biological target: T6, ERG (Homo sapiens, UniProt P11308 1-479)
T6 sequence: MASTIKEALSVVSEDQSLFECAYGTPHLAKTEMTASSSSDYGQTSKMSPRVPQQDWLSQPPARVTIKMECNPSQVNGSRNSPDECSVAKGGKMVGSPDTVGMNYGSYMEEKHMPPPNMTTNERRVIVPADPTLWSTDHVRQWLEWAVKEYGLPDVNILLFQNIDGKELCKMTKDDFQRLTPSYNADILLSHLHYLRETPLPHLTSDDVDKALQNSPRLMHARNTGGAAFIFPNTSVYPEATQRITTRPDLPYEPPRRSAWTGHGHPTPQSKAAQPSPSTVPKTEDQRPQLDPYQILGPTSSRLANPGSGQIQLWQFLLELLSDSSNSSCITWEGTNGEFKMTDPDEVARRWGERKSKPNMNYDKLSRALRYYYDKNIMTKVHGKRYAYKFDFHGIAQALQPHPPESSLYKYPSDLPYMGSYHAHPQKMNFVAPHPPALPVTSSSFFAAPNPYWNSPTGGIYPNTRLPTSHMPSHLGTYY
How it was run: as §1

Chain of ELF1 (P32519 whole entry): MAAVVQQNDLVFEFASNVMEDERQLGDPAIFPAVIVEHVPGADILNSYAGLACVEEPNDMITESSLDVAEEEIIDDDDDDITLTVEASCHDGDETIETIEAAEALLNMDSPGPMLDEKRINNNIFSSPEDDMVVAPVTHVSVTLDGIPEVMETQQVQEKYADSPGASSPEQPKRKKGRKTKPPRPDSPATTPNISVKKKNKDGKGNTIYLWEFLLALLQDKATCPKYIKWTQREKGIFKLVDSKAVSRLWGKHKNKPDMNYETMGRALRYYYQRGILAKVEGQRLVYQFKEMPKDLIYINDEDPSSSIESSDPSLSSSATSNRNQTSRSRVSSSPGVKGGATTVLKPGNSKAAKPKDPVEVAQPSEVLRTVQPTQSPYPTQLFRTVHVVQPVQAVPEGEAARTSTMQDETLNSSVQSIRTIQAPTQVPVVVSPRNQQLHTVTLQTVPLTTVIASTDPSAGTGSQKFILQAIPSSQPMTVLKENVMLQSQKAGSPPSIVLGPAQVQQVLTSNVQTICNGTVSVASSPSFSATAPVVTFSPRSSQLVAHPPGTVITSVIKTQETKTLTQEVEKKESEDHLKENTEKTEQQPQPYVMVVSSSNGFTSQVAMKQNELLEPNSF
Chain of SPIB (Q01892 whole entry): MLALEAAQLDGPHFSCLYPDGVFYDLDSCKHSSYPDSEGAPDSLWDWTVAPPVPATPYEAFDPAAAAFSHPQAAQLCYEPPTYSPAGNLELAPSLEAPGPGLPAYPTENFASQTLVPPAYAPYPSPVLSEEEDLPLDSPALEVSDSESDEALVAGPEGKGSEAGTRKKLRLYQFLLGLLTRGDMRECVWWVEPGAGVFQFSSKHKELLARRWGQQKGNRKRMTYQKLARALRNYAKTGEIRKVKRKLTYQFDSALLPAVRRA

Sequence	binding signal (FLI1)	binding signal (ELK1)	binding signal (GABPA)	binding signal (ELF1)	binding signal (EHF)	binding signal (SPI1)	binding signal (SPIB)	binding signal (ELK3)	binding signal (ERG)
TCAGCA	1.08 fold enrichment (6-mer frequency, TF over GST control)	1.02 fold enrichment (6-mer frequency, TF over GST control)	1.06 fold enrichment (6-mer frequency, TF over GST control)	1.04 fold enrichment (6-mer frequency, TF over GST control)	1.09 fold enrichment (6-mer frequency, TF over GST control)	1.02 fold enrichment (6-mer frequency, TF over GST control)	1.01 fold enrichment (6-mer frequency, TF over GST control)	1.07 fold enrichment (6-mer frequency, TF over GST control)	
TAGCGA	1.1 fold enrichment (6-mer frequency, TF over GST control)	1.01 fold enrichment (6-mer frequency, TF over GST control)	1.18 fold enrichment (6-mer frequency, TF over GST control)	1.03 fold enrichment (6-mer frequency, TF over GST control)	1.03 fold enrichment (6-mer frequency, TF over GST control)			1.08 fold enrichment (6-mer frequency, TF over GST control)	
CAGAAT	1 fold enrichment (6-mer frequency, TF over GST control)	1.01 fold enrichment (6-mer frequency, TF over GST control)	1.02 fold enrichment (6-mer frequency, TF over GST control)	1.03 fold enrichment (6-mer frequency, TF over GST control)	1.05 fold enrichment (6-mer frequency, TF over GST control)		1.05 fold enrichment (6-mer frequency, TF over GST control)	1.01 fold enrichment (6-mer frequency, TF over GST control)	
AAAGGT	1.1 fold enrichment (6-mer frequency, TF over GST control)	1.06 fold enrichment (6-mer frequency, TF over GST control)	1.1 fold enrichment (6-mer frequency, TF over GST control)	1.07 fold enrichment (6-mer frequency, TF over GST control)	1.06 fold enrichment (6-mer frequency, TF over GST control)	1.01 fold enrichment (6-mer frequency, TF over GST control)	1.02 fold enrichment (6-mer frequency, TF over GST control)	1.05 fold enrichment (6-mer frequency, TF over GST control)	
GCTGAC	1.17 fold enrichment (6-mer frequency, TF over GST control)	1.1 fold enrichment (6-mer frequency, TF over GST control)	1.04 fold enrichment (6-mer frequency, TF over GST control)	1.16 fold enrichment (6-mer frequency, TF over GST control)	1.21 fold enrichment (6-mer frequency, TF over GST control)	1.04 fold enrichment (6-mer frequency, TF over GST control)	1.12 fold enrichment (6-mer frequency, TF over GST control)	1.13 fold enrichment (6-mer frequency, TF over GST control)	
ACAGAT	1.02 fold enrichment (6-mer frequency, TF over GST control)	1.1 fold enrichment (6-mer frequency, TF over GST control)		1.02 fold enrichment (6-mer frequency, TF over GST control)	1.03 fold enrichment (6-mer frequency, TF over GST control)				1.07 fold enrichment (6-mer frequency, TF over GST control)
CGCCAA	1.03 fold enrichment (6-mer frequency, TF over GST control)	1.02 fold enrichment (6-mer frequency, TF over GST control)	1.03 fold enrichment (6-mer frequency, TF over GST control)	1.08 fold enrichment (6-mer frequency, TF over GST control)	1.04 fold enrichment (6-mer frequency, TF over GST control)	1.04 fold enrichment (6-mer frequency, TF over GST control)	1.02 fold enrichment (6-mer frequency, TF over GST control)	1.06 fold enrichment (6-mer frequency, TF over GST control)	
AAGCGA	1.02 fold enrichment (6-mer frequency, TF over GST control)	1.02 fold enrichment (6-mer frequency, TF over GST control)		1.06 fold enrichment (6-mer frequency, TF over GST control)	1.19 fold enrichment (6-mer frequency, TF over GST control)	1.07 fold enrichment (6-mer frequency, TF over GST control)	1 fold enrichment (6-mer frequency, TF over GST control)	1.07 fold enrichment (6-mer frequency, TF over GST control)	1.11 fold enrichment (6-mer frequency, TF over GST control)
CCCTGG	1.1 fold enrichment (6-mer frequency, TF over GST control)	1.13 fold enrichment (6-mer frequency, TF over GST control)	1.21 fold enrichment (6-mer frequency, TF over GST control)	1.19 fold enrichment (6-mer frequency, TF over GST control)	1.11 fold enrichment (6-mer frequency, TF over GST control)	1.06 fold enrichment (6-mer frequency, TF over GST control)	1.09 fold enrichment (6-mer frequency, TF over GST control)	1.03 fold enrichment (6-mer frequency, TF over GST control)	
CAGATT	1.07 fold enrichment (6-mer frequency, TF over GST control)	1.05 fold enrichment (6-mer frequency, TF over GST control)		1 fold enrichment (6-mer frequency, TF over GST control)	1.01 fold enrichment (6-mer frequency, TF over GST control)	1.03 fold enrichment (6-mer frequency, TF over GST control)	1.02 fold enrichment (6-mer frequency, TF over GST control)	1.12 fold enrichment (6-mer frequency, TF over GST control)	1.06 fold enrichment (6-mer frequency, TF over GST control)
AGCTAA	1.08 fold enrichment (6-mer frequency, TF over GST control)	1.05 fold enrichment (6-mer frequency, TF over GST control)		1.02 fold enrichment (6-mer frequency, TF over GST control)	1.08 fold enrichment (6-mer frequency, TF over GST control)	1.08 fold enrichment (6-mer frequency, TF over GST control)	1.01 fold enrichment (6-mer frequency, TF over GST control)	1.01 fold enrichment (6-mer frequency, TF over GST control)	1.06 fold enrichment (6-mer frequency, TF over GST control)
TTGGGT	1.02 fold enrichment (6-mer frequency, TF over GST control)	1.13 fold enrichment (6-mer frequency, TF over GST control)	1.22 fold enrichment (6-mer frequency, TF over GST control)	1.09 fold enrichment (6-mer frequency, TF over GST control)	1.04 fold enrichment (6-mer frequency, TF over GST control)	1.02 fold enrichment (6-mer frequency, TF over GST control)	1.05 fold enrichment (6-mer frequency, TF over GST control)	1.16 fold enrichment (6-mer frequency, TF over GST control)	
TTCGCG	1.13 fold enrichment (6-mer frequency, TF over GST control)	1.07 fold enrichment (6-mer frequency, TF over GST control)		1.14 fold enrichment (6-mer frequency, TF over GST control)	1.21 fold enrichment (6-mer frequency, TF over GST control)	1.18 fold enrichment (6-mer frequency, TF over GST control)	1.14 fold enrichment (6-mer frequency, TF over GST control)	1.15 fold enrichment (6-mer frequency, TF over GST control)	1.08 fold enrichment (6-mer frequency, TF over GST control)
TAACAG	1.06 fold enrichment (6-mer frequency, TF over GST control)	1.05 fold enrichment (6-mer frequency, TF over GST control)		1.09 fold enrichment (6-mer frequency, TF over GST control)	1.07 fold enrichment (6-mer frequency, TF over GST control)	1.11 fold enrichment (6-mer frequency, TF over GST control)	1.09 fold enrichment (6-mer frequency, TF over GST control)	1.07 fold enrichment (6-mer frequency, TF over GST control)	1.01 fold enrichment (6-mer frequency, TF over GST control)
GTTTGG	1.07 fold enrichment (6-mer frequency, TF over GST control)	1.07 fold enrichment (6-mer frequency, TF over GST control)	1.04 fold enrichment (6-mer frequency, TF over GST control)	1.05 fold enrichment (6-mer frequency, TF over GST control)		1.01 fold enrichment (6-mer frequency, TF over GST control)	1.1 fold enrichment (6-mer frequency, TF over GST control)		
AAAGCC	1.05 fold enrichment (6-mer frequency, TF over GST control)	1.05 fold enrichment (6-mer frequency, TF over GST control)	1.04 fold enrichment (6-mer frequency, TF over GST control)	1.08 fold enrichment (6-mer frequency, TF over GST control)			1 fold enrichment (6-mer frequency, TF over GST control)		
